A short description of test [1]: NCI Yeast Anticancer Drug Screen. Data for the rad50 strain (AID 155).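 Note: 0% = growth of vehicle-only cultures of the same strain.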 Conditions: S. cerevisiae rad50 strain growth inhibition; at 50.0 µM; active compounds read high. The method, boiled down: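 Inhibition values express reduced yeast growth in compound-treated cultures relative to vehicle-treated controls.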
Test [2] is described as follows: NCI Yeast Anticancer Drug Screen. Data for the mec2-1 strain (AID 157). Particulars: S. cerevisiae mec2-1 strain, at 50.0 µM, active compounds read high. The method, boiled down:
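Yeast mec2-1 mutant treated with compound. Readout: growth inhibition vs vehicle controls.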

Test [3] is described as follows: NCI Yeast Anticancer Drug Screen. Data for the sgs1 mgt1 strain (AID 161).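 Note: 0% = growth of cultures given vehicle only.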 Particulars: S. cerevisiae sgs1 mgt1 strain, at 50.0 µM, active compounds read high. The method, boiled down: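 Read-out: growth inhibition vs vehicle controls. Cells: mutant yeast strain deficient in DNA damage repair.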
A short description of test [4]: NCI Yeast Anticancer Drug Screen. Data for the cln2 rad14 strain (AID 165).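 Note: 0% = growth equal to vehicle treated cultures.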 Conditions: S. cerevisiae cln2 rad14 strain, at 50.0 µM, active compounds read high. The essentials:
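cln2 rad14 yeast strain; compound exposure; growth inhibition read vs vehicle controls.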

Test [5] is described as follows: NCI Yeast Anticancer Drug Screen. Data for the bub3 strain (AID 167). Particulars: S. cerevisiae bub3 mutant strain, at 50.0 µM, active compounds read high. The method, boiled down: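 Steps: expose the mutant yeast strain to compound; grow alongside vehicle-treated cultures; measure growth; express inhibition against the vehicle cultures.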
Test [6] can be described thus: NCI Yeast Anticancer Drug Screen. Data for the mlh1 rad18 strain (AID 175). Conditions: S. cerevisiae mlh1 rad18 strain growth inhibition; at 50.0 µM; active compounds read high. The essentials: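 Yeast w/ defined DNA-repair lesions; compound exposure; growth vs vehicle controls → % inhibition.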

The panel holds about 79,000 compounds, 15% with a hit somewhere; the sample as a whole holds those more often. Values without a mark were called inactive. The source made the active and inactive calls. Cut-off read from the data, not from the text of the source: active = growth inhibition above about 70%; inactive = the rest.

As to `Cc1ccc(-c2nc(SCc3ccc(Cl)cc3)[nH]c(=O)c2CCO)cc1`, the growth inhibition in test [1] is 55.5%; in test [2] it was 14.3%; in test [3], 38.8%; in test [4] it was 34.4%; in test [5], 47.7%; in test [6], 32.2%.

Regarding `COc1ccc(C(c2c(O)c3ccccc3oc2=O)N2CCCC2)c(OC)c1` (stereo not given), the growth inhibition in test [1] is 7.7%; in test [2], -5.7%; in test [3], -3.25%; in test [4], -25.1%; in test [5], -1.15%; in test [6], -3.3%.

`CSC1=NC=C(C#N)C2=NC(c3ccc(Cl)cc3)NN12` (stereo not given): the growth inhibition was 1.95% in test [1]; 2% in test [2]; 17.2% in test [3]; 16.3% in test [4]; 15.8% in test [5]; 14.7% in test [6].

As to `CCCCCCCCCCCCNC(=O)c1ccccc1O`, the growth inhibition in test [1] is 13.2%; in test [2], 23.6%; in test [3] it was 17.9%; in test [4], 20.8%; in test [5] it was 10.6%; in test [6], 35.8%.

On to `Cc1ccc2occ(-c3nnc(NC(=O)c4ccccc4)s3)c(=O)c2c1`, for which the growth inhibition in test [1] was -36.2%; in test [2], -9.75%; in test [3] it was -11.7%; in test [4], -26.6%; in test [5], -7.35%; in test [6], -23.2%.

For the compound `C/C=C/C(=O)OCCc1ccccc1`, the growth inhibition in test [1] was 21.8%; in test [2] it was 3.4%; in test [3], 3.75%; in test [4] it was -5.5%; in test [5] it was 12.8%; in test [6], 27.5%.

Take `O=C(NNC(=S)Nc1ccc(Cl)cc1)C12CC3CC(CC(C3)C1)C2`: the growth inhibition is -9.4% in test [1]; 6.15% in test [2]; -4.15% in test [3]; 17.4% in test [4]; 30.8% in test [5]; 8.7% in test [6].

For `CCCCCCc1ccccn1`, the growth inhibition was 4.6% in test [1]; 9.3% in test [2]; 9.6% in test [3]; -1.6% in test [4]; -1.4% in test [5]; 17.8% in test [6].

`CCOC(=O)C(CCC(C)(C)SCc1ccccc1)(NC(C)=O)C(=O)OCC`: the growth inhibition is 25.8% in test [1]; -1.15% in test [2]; 1.45% in test [3]; 16.7% in test [4]; 2.15% in test [5]; 5.6% in test [6].

As to `CCN(CC)Cc1cc(Nc2ncnc3sc(C)c(C)c23)ccc1O`, the growth inhibition is 9.05% in test [1]; 9.95% in test [2]; 1.3% in test [3]; -13.2% in test [4]; -10.3% in test [5]; -15.7% in test [6].

In the case of `CC(C)(C)CC(C)(C)[N+](=O)[O-]`, the growth inhibition in test [1] was -1.15%; in test [2], -14.6%; in test [3] it was 2.75%; in test [4] it was 6.85%; in test [5] it was -3.25%; in test [6], 18.4%.

In the case of `CC(=O)Nc1nc(NC(C)=O)c2nc(CCN(C)c3ccc(C(=O)O)cc3)cnc2n1`, the growth inhibition was -9.05% in test [1]; -18.4% in test [2]; -5.6% in test [3]; -5.25% in test [4]; -40.5% in test [5]; 2.15% in test [6].

In the case of `O=C(O)C1(CC(CCCN2CCCCC2)c2ccccc2)CCCC1` (stereo not given), the growth inhibition in test [1] is -40%; in test [2], -9.65%; in test [3], -4.1%; in test [4] it was 6.4%; in test [5], -15.4%; in test [6] it was -36.3%.

Consider `CC(C)(C)CC(C)(C)NCc1ccccc1`, for which the growth inhibition in test [1] was 22.9%; in test [2], -5.55%; in test [3] it was 2.5%; in test [4] it was 0.2%; in test [5], 2.5%; in test [6], 18.3%.

For the compound `O=C(Nc1cc(C(F)(F)F)ccc1Cl)c1ccccc1F`, the growth inhibition is 17.1% in test [1]; 29.1% in test [2]; -6.95% in test [3]; -9.15% in test [4]; 34.9% in test [5]; 18.6% in test [6].

In the case of `Cc1nccnc1N1CCCCC1`, the growth inhibition is 19.7% in test [1]; -0.75% in test [2]; -5.8% in test [3]; 15.9% in test [4]; 1.9% in test [5]; -11.3% in test [6].

Consider `CCCOC(=O)CC(CC(=O)OCCC)C(=O)OCCC`, for which the growth inhibition in test [1] is -10.9%; in test [2], 0.55%; in test [3], -3.75%; in test [4], -13.4%; in test [5], 37.2%; in test [6] it was -2.5%.

On to `Cc1nc(-n2nc(-c3ccccc3)cc2-c2ccccc2)sc1C(=O)/C=C/c1ccc(Cl)c(Cl)c1`, for which the growth inhibition was 53.2% in test [1]; 4.55% in test [2]; 6.8% in test [3]; 21.1% in test [4]; 22.4% in test [5]; 12.8% in test [6].

With `Oc1cccc(NCNC2Nc3ccccc3N2)c1`, the growth inhibition in test [1] was 6.5%; in test [2] it was 14.7%; in test [3], -1.4%; in test [4], -11.1%; in test [5], 9.7%; in test [6], 13.6%.

On to `NCc1ccc(O)c(O)c1`, for which the growth inhibition in test [1] is -13.9%; in test [2], 19.9%; in test [3], 15.3%; in test [4] it was 13%; in test [5], 5.6%; in test [6], 10.1%.

With `COc1cc2oc(=O)ccc2cc1[C@@H]1OC(=O)[C@@]2(C)O[C@@H]12`, the growth inhibition in test [1] is -0.75%; in test [2] it was -6.3%; in test [3], -1.35%; in test [4], -35.7%; in test [5] it was 3.35%; in test [6], -2.85%.

In the case of `CC1CCC(NC2=NCCO2)C(C)C1` (stereo not given), the growth inhibition in test [1] is -20.4%; in test [2], 0.4%; in test [3] it was -3.85%; in test [4], -29.4%; in test [5] it was -14.1%; in test [6], -3.35%.

Consider `COc1cc(N)c(OC)nn1`, for which the growth inhibition in test [1] was -1.1%; in test [2] it was 9.4%; in test [3], 3.15%; in test [4], -14.8%; in test [5], 11.3%; in test [6], -10.4%.

For `Nc1nnc2nc(CC(=O)c3cccc([N+](=O)[O-])c3)c(CC(=O)c3cccc([N+](=O)[O-])c3)nn12`, the growth inhibition is 4.5% in test [1]; 4.2% in test [2]; 9.35% in test [3]; 18.2% in test [4]; 18.6% in test [5]; 14.8% in test [6].

Take `CC(C)(C)[Si](C)(C)OC1C(=O)C[C@H]2CCCC[C@@H]12` (stereo not given in full): the growth inhibition in test [1] is -6.75%; in test [2], 0.85%; in test [3], -1.75%; in test [4] it was 17.1%; in test [5], 10.2%; in test [6] it was 22.3%.

For the compound `CN(C)CCCCl`, the growth inhibition is -16.1% in test [1]; -3.05% in test [2]; 8.75% in test [3]; -26.8% in test [4]; -15.5% in test [5]; -17.3% in test [6].

As to `O=C1OC(/C=C/c2ccccc2)C(=O)C1=O` (stereo not given), the growth inhibition in test [1] was -4%; in test [2], -4.55%; in test [3], -3.9%; in test [4], 25.4%; in test [5], -9.75%; in test [6], -9.95%.

Take `S=C(Nc1ccc(I)cc1)SCc1ccc2c(c1)OCO2`: the growth inhibition is 32.5% in test [1]; 14.4% in test [2]; 25.5% in test [3]; 32.2% in test [4]; -3.65% in test [5]; 23.8% in test [6].

With `CCOC(OCC)n1ncnc1NC(=S)NCc1ccccc1`, the growth inhibition in test [1] was -15.4%; in test [2] it was -23.6%; in test [3] it was 3.75%; in test [4] it was -2.7%; in test [5], -5.85%; in test [6], -11.2%.

`CCCCON1C[C@@H](O)C(O)[C@@H](O)C1` (stereo not given in full): the growth inhibition in test [1] is -25.9%; in test [2], 8.9%; in test [3], -37.9%; in test [4] it was -13.2%; in test [5], 13.6%; in test [6], -4.35%.

For `Oc1c(/N=N/C(=S)NCCCN2CCN(CCCNC(=S)/N=N/c3[nH]c4ccccc4c3O)CC2)[nH]c2ccccc12`, the growth inhibition was 22.8% in test [1]; 6.45% in test [2]; 20.6% in test [3]; -2.7% in test [4]; -17.8% in test [5]; 14.9% in test [6].

Consider `CCCCN(CCCC)CC(O)c1cc(Cc2ccccc2)nc2c(Cl)cc(Cl)cc12` (stereo not given), for which the growth inhibition in test [1] is 95.3% (active); in test [2] it was 95.5% (active); in test [3] it was 96.8% (active); in test [4], 89.8% (active); in test [5], 95% (active); in test [6] it was 96.2% (active).

For the compound `O=C(O)CCSc1ccccc1`, the growth inhibition was 25.2% in test [1]; -23.4% in test [2]; -13.8% in test [3]; -73% in test [4]; -3.45% in test [5]; 20.1% in test [6].

`O=S1(=O)OCCOS(=O)(=O)C1S(=O)(=O)c1cccc2ccccc12`: the growth inhibition in test [1] is -19.2%; in test [2], -5.95%; in test [3], 12.8%; in test [4], -8.7%; in test [5], -2.95%; in test [6], 27%.

For the compound `COC1C(=O)c2ccccc2N1C(C)=O` (stereo not given), the growth inhibition in test [1] is 7.85%; in test [2], -2.25%; in test [3] it was -7.6%; in test [4], -18.2%; in test [5] it was -6.85%; in test [6], 1.15%.

For the compound `Nc1ccc(Sc2nnc(N)s2)cc1`, the growth inhibition was -26% in test [1]; -16.6% in test [2]; -53.1% in test [3]; 6.8% in test [4]; -31.4% in test [5]; -47.5% in test [6].

On to `CC(Cl)(CO)CCl` (stereo not given), for which the growth inhibition in test [1] is 5.45%; in test [2], 9.5%; in test [3] it was -2.65%; in test [4], 4.05%; in test [5], -6.4%; in test [6] it was 2.05%.

As to `O=C1NC(=S)NC(=O)C1=Cc1ccccc1OCc1ccccc1`, the growth inhibition in test [1] was -19.4%; in test [2], -16.1%; in test [3], -0.55%; in test [4] it was -50.6%; in test [5] it was 1.6%; in test [6], -16.6%.

For the compound `Cc1noc2cccc(OCc3ccccc3)c12`, the growth inhibition in test [1] was -32.2%; in test [2], -40.5%; in test [3] it was 5.4%; in test [4], -0.6%; in test [5], 17.4%; in test [6], -9.2%.

As to `O=C1O[C@@H](c2ccc3c(c2)OCO3)C2C(=O)O[C@@H](c3ccc4c(c3)OCO4)C12` (stereo not given in full), the growth inhibition in test [1] was 13.5%; in test [2], 8.95%; in test [3], -8.15%; in test [4], 19.4%; in test [5], 2.6%; in test [6] it was 21.7%.

As to `Cc1cc(N=[N+]=[N-])c2ccc(Cl)cc2n1`, the growth inhibition in test [1] was -8.15%; in test [2], 1.05%; in test [3] it was -5.55%; in test [4], -47%; in test [6], 33.1%.

These data come from PubChem BioAssay (NCI).
